Source: PubChem
Most compounds without a hit are left out; they make up all but 0.93% or so of the library.
TRPML1 blocker = human mucolipin-1 channel inhibition. Q9GZU1. TRPML1-inducible cells, Ca2+ dye fluorescence, FDSS; stronger effect = lower value; inhibition of EC80 agonist-evoked calcium signal. activity change, negative = inhibition, % (test concentration not listed). 390,000 tested, 0.02% active. AID 624415; in the data active = activity change below about -50%; inconclusive = between about -30% and that limit;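 also: stimulus is agonist 54-4 at its EC80 concentration; % is scaled to controls: 0 for no effect and ±100 for the full control effect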
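Tet-induced TRPML1-DL cells loaded with Ca8 no-wash calcium dye were read kinetically on FDSS. Compound addition was followed by EC80 agonist 54-4 (4 uM final); inhibition was read over 110 s.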
TRHR PAM = allosterically enhances the human TRH receptor | 360,000 tested, 0.66% active | AID 493056 | enhancement, % at 2 µM | TRHR cells, fluo-8 calcium fluorescence, EC20 TRH enhancement; in the data active = enhancement above about 30%; also: 0% is about no effect
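TRHR-expressing cells loaded with fluo-8 calcium dye were read kinetically (ex 480/em 530) during compound addition, then stimulated with an EC20 of TRH (10 nM final). Enhancement of the Gq-mediated intracellular calcium response was scored.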
GLP1R cytotox = cytotoxicity in counter-screen for GLP-1R inverse agonists. HEK293 cAMP-luciferase reporter cells, luminescence, 24 h. Potency, µM (highest dose often 38.3 µM), for the others: at the top dose activity change, negative = inhibition, most hits filed as inhibitors. 410,000 tested, 0.13% active;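 also: loss of luciferase light is scored as toxicity; potency is read from the fitted curve at half-maximal effect; % is scaled to controls: 0 for no effect and ±100 for the full control effect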
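A 23 nL compound transfer followed 12 hours of cell culture at 37 deg C; exposure then lasted 24 hr. Luciferase assay detection reagent was dispensed and plates read for luminescence after a 12 min room-temperature wait.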
TRPML1 ag = human mucolipin-1 channel agonism | Q9GZU1 | TRPML1-expressing cells, Ca2+ dye fluorescence, FDSS | activation, % (no concentration beside the values) | 410,000 tested, 0.12% active; in the data active = activation above about 50%; inconclusive = mostly about 30% to 49%; also: 0% is about no effect
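Kinetic FDSS Ca2+ read in Tet-induced TRPML1-DL cells (ABD Ca8 dye plus quencher, 45-90 min RT loading): baseline, then compound, then 110 s agonist window; EC80 agonist 54-4 at 4uM final added afterwards for a 110 s antagonist window.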
PTHR1 agonist = activates the human parathyroid hormone receptor PTHR1 | HEK293 GP2 PTHR1 cells, GloSensor cAMP luminescence, 1 h | AID 743266 | Potency, µM (top dose mostly 115 µM), for the others: top-dose activation, hits mostly activators | 410,000 tested, 0.075% active | Q03431; also: potency is read from the fitted curve at half-maximal effect; nearly all actives have a fitted effect of over 55% in size
Target sequence (Q03431 whole entry, looked up): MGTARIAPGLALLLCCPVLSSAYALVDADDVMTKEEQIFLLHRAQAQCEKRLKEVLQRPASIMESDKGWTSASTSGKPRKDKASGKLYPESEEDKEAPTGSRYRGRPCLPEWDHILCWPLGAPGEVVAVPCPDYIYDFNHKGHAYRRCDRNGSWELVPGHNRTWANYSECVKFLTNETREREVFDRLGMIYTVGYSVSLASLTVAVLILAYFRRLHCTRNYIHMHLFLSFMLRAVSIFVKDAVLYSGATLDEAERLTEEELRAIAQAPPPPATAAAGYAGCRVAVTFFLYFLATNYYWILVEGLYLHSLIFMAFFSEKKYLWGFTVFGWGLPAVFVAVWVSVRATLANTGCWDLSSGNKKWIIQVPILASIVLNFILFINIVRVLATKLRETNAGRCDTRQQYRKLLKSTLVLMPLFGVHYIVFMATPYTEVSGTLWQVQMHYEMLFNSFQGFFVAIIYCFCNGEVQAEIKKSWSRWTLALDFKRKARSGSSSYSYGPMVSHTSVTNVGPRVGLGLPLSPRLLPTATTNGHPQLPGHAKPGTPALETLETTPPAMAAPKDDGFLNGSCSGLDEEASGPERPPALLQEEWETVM
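HEK-293-derived GP2 cells expressing PTHR1 and a GloSensor cAMP reporter, 3,000/well, plated overnight, given luciferin plus IBMX (each 0.5 mM as added) for 1 h at 37 °C, then compound for 1 h at 37 °C. Luminescence was read after 15 min at room temperature.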
TRHR agonist = agonists of human TRH receptor; activation, % at 2 µM; TRHR cells, calcium flux fluo-8, FDSS agonist mode; 360,000 tested, 0.18% active; in the data active = activation above about 30%; also: 0% is about no effect
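Fluo-8-loaded TRHR cells; 10 s baseline, compound added, kinetic Ca2+ fluorescence read 1/s, agonist mode.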
Numbers without * were called inactive; i = inactive; ? = inconclusive; . = not tested or not shown; [ ] = another dose, or the depositor's remark. Unless noted, calls follow the shape of the dose curve; as a rule, active = well fitted curve in the direction sought with a large enough effect; inconclusive = small, poorly fitted or top-dose-only effect, or another doubt; inactive = no such curve, though single readings can be large; an effect the other way counts as inactive or inconclusive.

SMILES	TRPML1 blocker	TRHR PAM	GLP1R cytotox	TRPML1 ag	PTHR1 agonist	TRHR agonist
c1ccc2c(N=NN3CCCCC3)ccnc2c1	.	.	.	1	.	.
CCOc1ccc2nc(NC3=NC(C)(C)C=C(C)N3)nc(C)c2c1	65	32*	?	2	-5%[57.5 µM]	0
Cn1c(=O)n(C)c2cc([N+](=O)[O-])c(N3CCN(C(=O)c4cccc(Cl)c4)CC3)cc21	32	38*	-22%	0	i	0
N/C(=N\OC(=O)c1cccc2ccccc12)c1ccccn1	23	-1	4µM*	1	-31%	-1
C[C@H](C(=O)OCO/N=[N+](\[O-])N1CCCC1)c1cccc2ccccc12	15	.	.	1	.	.
CCN(CC(=O)Nc1cc(C)nn1-c1nc(C)cc(C)n1)Cc1ccccc1	-17	33*	?	0	i	-1
CCCCCCc1cc2cc(-c3nnc(-c4cc(OC)c(OC)c(OC)c4)o3)c(=O)oc2cc1O	-3	-3	228%	13	-20%	-1
Cc1csc(=O)n1CC(=O)OCC(=O)Nc1ccc(F)c(F)c1	0	33*	-8%	3	i	0
CC(O)(c1ccccc1)[N+]1(CC(=O)c2ccccc2)C=CC=C1 (centres undefined)	.	.	.	0	.	.
COc1ccc(NC(=O)C2CCC(C(C)(C)C)CC2)cc1S(=O)(=O)N1CCCCC1 (centres undefined)	-1	-3	0%	84*	-19%	-1
Cc1ccc(C)c(N2CCN(C(=O)C3CCN(C(=O)c4cc5sccc5n4C)CC3)CC2)c1	5	1	-8%	1	-92%	0
CCOC(=O)c1cnc(-n2nc(C)cc2C)nc1NNc1nc(C)cc(C)n1	38	-4	-6%	1	-16%	-1
CCOC(=O)c1sc(=S)n(-c2ccc(OC)cc2)c1C	23	3	-13%	2	-9%	0
O=C(C[n+]1ccccc1)c1cccc([N+](=O)[O-])c1	.	.	.	-1	.	.
COc1ccc(S(=O)(=O)N2CCC(C(=O)Nc3ccccc3)CC2)cc1OC	8	0	-14%	-1	i	-1
CC1(C)Cc2c(cnn2-c2ccc(F)cc2)C(NC(=O)CCN2CCCCO2)C1 (centres undefined)	-8	37*	-4%	0	-3%	0
Nc1nc2ccc(C(=O)Nc3ccccc3)cc2s1	3	2	-1%	-1	4µM*	2
CN(Cc1ccccc1)C(=S)NC(=O)c1cccs1	-9	44*	?	0	i	0
CC(=O)c1cc(NC(=O)c2cccc(C(F)(F)F)c2)c(=O)oc1/C=C/N(C)C	14	.	0%	6	-8%[57.5 µM]	.
CCOC(=O)c1ccc2c(c1)N(CC(=O)N1CCCC1)C(=O)C(C)(C)O2	-7	36*	-14%	1	-15%	0
COc1cc(C=O)cc(OC)c1[N+](=O)[O-]	.	.	.	0	.	.
CC(C(=O)Nc1cccc([N+](=O)[O-])c1)[n+]1ccccc1 (centres undefined)	-21	31*	4%	0	i	1
CC(=O)NC(Cc1ccc(I)cc1)C(=O)NCC(N)C(=O)c1ccccc1 (centres undefined)	.	.	.	1	.	.
O=C(COc1ccc([N+](=O)[O-])cc1)Nc1ccncc1	-13	-2	13%[7.66 µM]	1	-5%	-2
CC(C)NS(=O)(=O)c1ccc(OCC(=O)Nc2ccc3c(c2)OCO3)cc1	-11	7	5%	1	0%	0
SMILES	TRPML1 blocker	TRHR PAM	GLP1R cytotox	TRPML1 ag	PTHR1 agonist	TRHR agonist
O=S(=O)(c1cccc(C(F)(F)F)c1)N1CCN(c2nc(-c3ccccc3)nc3ccccc23)CC1	.	.	.	0	.	.
Cc1cc(C)c2nccc(/C=C/c3ccc(N(C)C)cc3)c2c1	.	.	.	15	.	.
COc1cccc(C(=O)NCC(=O)OCc2cc(=O)n3nc(C)sc3n2)c1	-15	6	3%	1	?	-1
Cc1cccc(CC(=O)NC2CCN(C)CC2)c1	-8	40*	-1%	0	i	0
c1ccc(-c2cc(-c3nnco3)c3ccccc3n2)nc1	16	34*	2%	1	i	0
O=C1C=CC(=O)N1c1cccc(-c2ccccc2)c1	8	-1	13µM*	2	i	2
O=S(=O)(c1ccccc1F)N1CCN(c2nc(-c3cccs3)nc3ccccc23)CC1	.	.	.	0	.	.
